Compounds with a hit are over-represented: about 10% of the library has one in this group of screens.
HP1b binding inh: inhibitors of HP1-beta chromodomain binding to methylated histone tails | P83916 | AlphaScreen HP1-beta / biotin-H3K9me3 peptide binding | Potency, µM (highest dose often 114 µM), most hits filed as inhibitors | 0.56% of 390,000 active; further: nearly all actives have a fitted effect of over 70% in size
Target sequence (P83916 whole entry, looked up): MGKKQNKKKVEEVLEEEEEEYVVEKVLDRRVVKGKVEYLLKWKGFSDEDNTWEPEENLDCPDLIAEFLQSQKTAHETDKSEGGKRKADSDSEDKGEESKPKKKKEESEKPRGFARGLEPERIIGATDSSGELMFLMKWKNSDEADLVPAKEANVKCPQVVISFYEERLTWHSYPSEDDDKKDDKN
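Compound inhibition of the preformed complex between 50 nM HP1-beta and 50 nM biotinylated H3K9me3 peptide was read by AlphaScreen. Buffer was PBS pH 7.4 with 0.01% Tween-20. Incubations ran 30 min at room temperature, with 10 ug/mL donor/acceptor beads.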
G9a block: G9a (human) methyltransferase inhibition; Q96KQ7; G9a H3K9 monomethylation, AlphaScreen, 2 h; Potency, µM (doses to about 102 µM), hits mostly inhibitors; 8.8% of 350,000 active; further: nearly all actives have a fitted effect of over 75% in size
Target sequence (Q96KQ7 913-1193 limits assumed): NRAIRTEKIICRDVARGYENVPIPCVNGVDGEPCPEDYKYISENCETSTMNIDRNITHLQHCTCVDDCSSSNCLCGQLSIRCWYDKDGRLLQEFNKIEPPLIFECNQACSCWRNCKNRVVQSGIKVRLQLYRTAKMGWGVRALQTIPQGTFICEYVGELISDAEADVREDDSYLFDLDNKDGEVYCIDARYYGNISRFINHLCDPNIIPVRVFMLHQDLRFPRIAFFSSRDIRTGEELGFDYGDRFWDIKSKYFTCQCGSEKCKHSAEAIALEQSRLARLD
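AlphaScreen detection with an anti-monomethyl H3K9 antibody quantified product after a 2 h room-temperature reaction containing 500 nM biotinylated H3K9 peptide, 20 µM SAM and 20 nM enzyme, which had been preincubated 15 min with compound.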
GLS inhibitor: blocks human kidney-isoform glutaminase activity | GLS enzymatic activity, qHTS titration | Potency, µM (titrated, usually from 45.5 µM), hits mostly inhibitors | 0.21% of 410,000 active
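Compounds were pin-transferred onto hKGA, after which L-glutamine (1 mM solution) and a detection mix of glutamate oxidase, HRP and Amplex Red were added. Initial and 30 min RT fluorescence reads were collected.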
L3MBTL1 inh: inhibitors of human L3MBTL1; Q9Y468; AlphaScreen L3MBTL1–H3K9me1 peptide binding; Potency, µM (doses to about 57.1 µM), actives largely listed as inhibitors; 0.66% of 230,000 active; further: nearly all actives have a fitted effect of over 60% in size
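Displacement of a biotinylated histone H3(1-15) peptide monomethylated at Lys9 (75 nM) from L3MBTL1 (50 nM) was measured by AlphaScreen after a 30 min room-temperature compound incubation; cefsulodin titration served as intraplate control.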
BAZ2B inh: inhibitors of human BAZ2B bromodomain | Q9UIF8 | Potency, µM (series often up to 114 µM), actives largely listed as inhibitors | 4.4% of 360,000 active | AID 504333 | AlphaScreen BAZ2B-H3K14Ac peptide displacement; further: nearly all actives have a fitted effect of over 60% in size
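In this displacement format the biotinylated H3(5-23) peptide acetylated at Lys14 serves as ligand at 50 nM, with BAZ2B at 50 nM in PBS pH 7.4 containing 0.01% Tween-20. Donor and acceptor beads are 10 ug/mL final.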
JMJD2A Tudor: inhibitors of human JMJD2A Tudor domain; Potency, µM (highest dose often 114 µM), most hits filed as inhibitors; O75164; 4.4% of 390,000 active; AlphaScreen JMJD2A-Tudor / H3K4me3 peptide binding; further: nearly all actives have a fitted effect of over 50% in size
A number is an active result; 0 = inactive; ? = inconclusive; - = not tested or not shown; ! = not active in a repeat; [ ] = dose if it differs, or a comment. The call rests on the fitted dose curve; in most records, active means well fitted curve in the direction sought with a large enough effect; inconclusive means small, poorly fitted or top-dose-only effect, or another doubt; inactive means no such curve, though single readings can be large; an effect the other way counts as inactive or inconclusive.

SMILES	HP1b binding inh	G9a block	GLS inhibitor	L3MBTL1 inh	BAZ2B inh	JMJD2A Tudor
Cc1cc(Oc2cc(NN3CCCCC3)c([N+](=O)[O-])cc2[N+](=O)[O-])ccc1[N+](=O)[O-]	0	7.08µM	0	?	50.1µM	17.8µM
O=c1c2ccccc2[se]n1-c1ccccc1	?	1.4µM!	6.3µM	0	1.4µM	8.9µM
Cc1ccc(C2(O)CN3CCC2CC3)cc1 (stereo not drawn)	0	0	0	-	0	0
O=C(NC1CC1)c1cc(-c2ccco2)nc2ccccc12	17.8µM	10µM	?	-	10µM	8.91µM
O=C(O)/C=C/CO	-	0	-	-	-	-
CCC1CC2CC3c4[nH]c5ccc(OC)cc5c4CCN(C2)C13 (stereo not drawn)	-	-	0	-	-	-
Cc1cc(/C=C2/C(=O)NC(=O)N(c3ccccc3)C2=O)c(C)n1-c1ccc(F)cc1	0	-	0	-	-	0
CN1C[C@H](C(=O)NC2(C)OC3(O)[C@@H]4CCCN4C(=O)[C@H](Cc4ccccc4)N3C2=O)CC2c3cccc4[nH]cc(c34)C[C@H]21 (stereo partly drawn)	0	-	0	-	-	?
Cc1ccc(CN(Cc2ccccc2)C(=S)NCC(=O)N2CCC3(CC2)OCCO3)o1	0	50µM	0	0	?	0
CCc1cccc(NC(=O)Cn2c(=O)oc3cc(S(=O)(=O)N4CCOCC4)ccc32)c1	0	0	0	-	0	0
COc1cc(C=C2C(=O)NC(=O)NC2=O)ccc1OS(=O)(=O)c1ccccc1[N+](=O)[O-]	?	10µM	0	-	50µM	32µM
O=C1NC(=O)C(=Cc2ccc(-c3ccc(Cl)cc3)o2)C(=O)N1	0	6.31µM	0	0	?	?
COc1ccc(OCC(=O)N2CCN(CCc3ccccn3)CC2)cc1	0	0	0	-	0	0
CN1C(=O)/C(=C/c2ccc(N3CCCCCC3)o2)C(=O)NC1=S	0	?	0	0	?	0
CC1OC(=O)C(C(C)C)NC(=O)C(C(C)C)OC(=O)C(C(C)C)NC(=O)C(C)OC(=O)C(C(C)C)NC(=O)C(C(C)C)OC(=O)C(C(C)C)NC(=O)C(C)OC(=O)C(C(C)C)NC(=O)C(C(C)C)OC(=O)C(C(C)C)NC1=O (stereo not drawn)	-	0	-	-	-	-
CCN(CC)Cc1nccn1-c1ccc([N+](=O)[O-])cc1C(=O)c1ccccc1Cl	-	-	0	-	-	-
C=CCSc1nnc(NC(=O)c2ccc(Cl)nc2)s1	0	0[12.7 µM]	0	-	0	0
O=C(Nc1ccc(Br)cc1C(=O)O)c1ccc2c(c1)C(=O)N(Cc1ccccc1)C2=O	0	0	0	-	?	50.1µM
C=CCN1C(=O)/C(=C/c2cc(C)n(-c3cccnc3)c2C)C(=O)NC1=S	0	?	?	0	0	0
CCOc1ccc2nc(NC(=O)c3cccn(Cc4ccccc4)c3=O)sc2c1	0	0	0	-	0	0
CCN1C(=O)NC(=O)/C(=C\c2cn(CC(=O)N3CCCCC3C)c3ccccc23)C1=O (stereo not drawn)	0	0	0	-	0	0
CN1CCN(/N=C/c2c(O)n(C)c(=O)n(C)c2=O)CC1	0	28.2µM	0	?	0	0
Cc1nnc2n1-c1sc(CCc3ccc(CC(C)C)cc3)cc1C(c1ccccc1Cl)=NC2C (stereo not drawn)	-	-	0	-	-	-
CN(C)c1c([N+](=O)[O-])cc(N2C(=O)C=CC2=O)cc1[N+](=O)[O-]	14µM	-	?	-	-	8.9µM
CNC(C(=O)c1ccccc1)C(OC(C)C)c1ccc(Cl)cc1 (stereo not drawn)	0	0[12.7 µM]	0	0	0	0
SMILES	HP1b binding inh	G9a block	GLS inhibitor	L3MBTL1 inh	BAZ2B inh	JMJD2A Tudor
CC(C)(C)c1ccc(O)c(N=Cc2c(O)ccc3ccccc23)c1	0	8.9µM	0	0	40µM	?
COc1cc([C@@H]2c3cc4c(cc3[C@@H](O)C3COC(=O)C32)OCO4)cc(OC)c1O (stereo partly drawn)	0	-	0	-	-	0
O=C1NC(=O)C2(Cc3ccccc3N3CCCC32)C(=O)N1c1ccccc1 (stereo not drawn)	0	28.2µM	0	0	0	0
NCC1OC(O[C@@H]2[C@H](O)[C@@H](OC3C(O)C(N)CC(N)C3OC3OC(CO)C(O)C(O)C3N)O[C@@H]2CO)C(N)C(O)C1O (stereo partly drawn)	-	0[12.7 µM]	-	-	-	-
CCc1ccc(N2C(=O)NC(=O)/C(=C\c3cccn3CCOc3ccc(C(C)C)cc3)C2=O)cc1	0	7.08µM	0	0	0	?
Cc1ccc(-n2c(O)c(/C=N/Nc3ccccc3)c(=O)[nH]c2=O)cc1C	0	7.94µM	0	0	0	0

Screening data deposited in PubChem BioAssay by National Center for Advancing Translational Sciences (NCATS).
